# Measured values published in PubChem BioAssay.
# The source made the active and inactive calls. Unless noted, how the calls were made is not given here.
# Experiments:
# [1] = test system: XIP peptide (Xip251-270) binding; experiment: XIP fragment 251-270 binding compounds – biochemical, small-molecule microarray, fluorescence 635/667 nm, 0.1 µg/mL protein, primary screen (AID 1182); details: fluorescent protein binding, 635 nm, higher = more signal, called active from +8 up or from −8 down
# XIP peptide (Xip251-270) = experiment: compounds binding XIP fragment 251-270 – biochemical, small-molecule microarray, fluorescence 635/667 nm, 0.5 µg/mL protein, primary screen (AID 1183); details: fluorescence 635 nm, higher = more signal
# [2] = blood-stage malaria parasite viability loss – strain 3D7, DAPI fluorescence, 100 nL, primary screen (AID 1184);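 further: parasites grown inside human red blood cells in medium with human serum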; details: P. falciparum 3D7 growth, 3 d, higher = more signal
# [3] = target: Homeobox protein Hox-A13 (Mus musculus) (UniProt Q62424); experiment: disruptors of Hoxa13 oligonucleotide interaction – biochemical, fluorescence polarization, labeled oligonucleotide, primary screen (AID 1185); details: Hoxa13:DNA binding, 15 min, higher = more signal, called active from +8 up or from −8 down
# Sequence of Homeobox protein Hox-A13 (Mus musculus) (Q62424 whole entry, looked up): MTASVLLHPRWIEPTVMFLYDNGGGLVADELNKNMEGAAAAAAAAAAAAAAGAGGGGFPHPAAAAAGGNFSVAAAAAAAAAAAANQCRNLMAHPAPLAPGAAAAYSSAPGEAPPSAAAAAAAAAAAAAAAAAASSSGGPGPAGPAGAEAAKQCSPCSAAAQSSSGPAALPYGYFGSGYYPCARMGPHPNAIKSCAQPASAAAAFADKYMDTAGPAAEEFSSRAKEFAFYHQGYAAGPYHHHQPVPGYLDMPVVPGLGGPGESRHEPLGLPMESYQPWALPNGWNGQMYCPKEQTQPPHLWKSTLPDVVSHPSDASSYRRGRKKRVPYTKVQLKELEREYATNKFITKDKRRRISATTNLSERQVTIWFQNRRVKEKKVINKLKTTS
# [4] = blockers of DNA damage checkpoint Chk1 activation – imaging, HeLa, hydroxyurea, phospho-Chk1 antibody, percent positive cells, primary screen (AID 1186); details: hydroxyurea-induced phospho-Chk1 immunofluorescence imaging, higher = more signal
# [5] = blockers of DNA damage checkpoint Chk1 activation – imaging, HeLa, hydroxyurea, phospho-Chk1 nuclear intensity, primary screen (AID 1187); details: hydroxyurea-induced phospho-Chk1 immunofluorescence imaging, higher = more signal
Structure (SMILES),composite z-score [1],composite z-score (XIP peptide (Xip251-270)),z-score [2],z-score [3],z-score [4],z-score [5]
C#CCCCON=C1C[C@@H](O)[C@@H](O)[C@@H]2[C@@H]3C(=O)N([C@@H](C)c4ccccc4)C(=O)[C@@H]3CC[C@H]12,-0.396 (inactive),0.164,-1.46,-2.2 (inactive),,
C[C@H](c1ccccc1)N1C(=O)[C@H]2[C@@H]3C(=CC[C@H]2C1=O)C(=O)[C@H]1O[C@H]1[C@H]3O,-0.584 (inactive),0.008,-1.23,-6.83 (inactive),,
O[C@@H](Cc1ccccc1)[C@H]1C2C=CCCC(c3ccccc3)=C2CN1Cc1cccc(Cl)c1 (stereo partly specified),-0.241 (inactive),0.27,0.514,-5.87 (inactive),-0.215 (inactive),0.0934 (inactive)
COCCCNC(=O)[C@@]1(Sc2ccc(C)cc2)CC(=O)N(Cc2ccccc2)[C@@H]1c1ccc(CO)cc1I,-0.453 (inactive),0.423,-0.0893,-2.08 (inactive),0.442 (inactive),1.03 (inactive)
COc1ccc([Si](C)(C)[C@@H]2[C@@H](CCO)O[C@]3(C(=O)N(Cc4ccc(NC(C)=O)cc4)c4ccccc43)[C@H]2C)cc1,0.935 (inactive),0.811,-2.92,-5.34 (inactive),-0.861 (inactive),-0.16 (inactive)
CCN(CC)c1ccc(N2CC=CC34O[C@@H]5/C=C\CCC(C)OC(=O)C5[C@H]3C(=O)N(CCCO)[C@@H]4C2=O)cc1 (stereo partly specified),0.217 (inactive),0.974,-0.0779,-6.38 (inactive),0.0745 (inactive),-0.0024 (inactive)
COCC(=C=CC[C@@H](O)c1ccccc1OCCO)CCO,0.291 (inactive),0.0706,-0.721,-2.37 (inactive),-0.595 (inactive),-0.534 (inactive)
CCCC[C@@H]1C[C@H]1[C@@H](NS(=O)(=O)c1cccc2cccnc12)c1ccc(-c2ccccc2)cc1,-0.111 (inactive),-0.239,-0.299,-0.507 (inactive),-0.121 (inactive),0.189 (inactive)
COCCCNC(=O)[C@]1(CCC(=O)OC(C)(C)C)N=C(c2ccc(OCCCO)cc2)O[C@@H]1c1ccccc1N=[N+]=[N-],0.448 (inactive),0.764,-1.75,-4.03 (inactive),-0.437 (inactive),-0.234 (inactive)
CC(C)C[C@@H]1NC(=O)[C@H]2C[C@@H](C(=O)O)[C@@H](c3ccc(O)cc3)N2C1=O,0.0473 (inactive),0.86,-0.251,-2.19 (inactive),-0.523 (inactive),-0.332 (inactive)
O=C(CS)NCCCCCNC(=O)[C@@H]1C[C@@H]2C(=O)N[C@@H](Cc3ccccc3)C(=O)N2[C@@H]1c1ccc(O)cc1,0.508 (inactive),0.562,-0.14,-2.5 (inactive),0.83 (inactive),0.886 (inactive)
[N-]=[N+]=Nc1ccccc1C[C@@]1(C(N)=O)N=C(c2ccc(OCCCO)cc2)O[C@@H]1c1ccccc1,0.353 (inactive),-0.649,-2.14,-4.43 (inactive),-0.332 (inactive),-0.449 (inactive)
CCCCC(=C=CC[C@H](O)c1ccccc1OCCO)C[C@H](O)COCc1ccccc1,1.03 (inactive),-0.765,-1.21,-4.61 (inactive),-0.15 (inactive),0.18 (inactive)
COCCOC(=O)N1C(=O)[C@@]2(c3cc(C#CCNC(N)=O)ccc31)[C@H](c1ccccc1OCCO)N1[C@H](c3ccccc3)[C@H](c3ccccc3)OC(=O)[C@H]1[C@@H]2C(=O)N1CCN(c2ncccn2)CC1,0.521 (inactive),0.787,-2.09,-0.789 (inactive),-0.44 (inactive),-0.438 (inactive)
CCCCCN1CC=CC23O[C@@H]4C=CCOC(=O)[C@@H]4[C@H]2C(=O)N(CCCCCCO)[C@@H]3C1=O (stereo partly specified),0.282 (inactive),-0.325,-0.658,-4.08 (inactive),-0.0533 (inactive),0.0434 (inactive)
CC(C)[Si]1(C(C)C)O[C@@H](c2ccccc2)c2cc(C3CC3)nc(-c3ccccc3)c21,-0.431 (inactive),0.555,0.0193,-1.21 (inactive),-0.652 (inactive),-0.694 (inactive)
CN1C(=O)C2C=CC(C(O)C(c3ccccc3)c3ccccc3)N(NC(=O)OC(C)(C)C)C2C1=O (stereo unspecified),3.1 (inactive),0.752,0.617,-4.08 (inactive),0.242 (inactive),-0.158 (inactive)
CC1CC/C=C\[C@H]2OC34C=CCN(Cn5nnc6ccccc65)C(=O)[C@H]3N(CCO)C(=O)[C@@H]4C2C(=O)O1 (stereo partly specified),0.711 (inactive),0.855,-0.611,-5.38 (inactive),-0.384 (inactive),-0.173 (inactive)

Structure (SMILES),composite z-score [1],composite z-score (XIP peptide (Xip251-270)),z-score [2],z-score [3],z-score [4],z-score [5]
COc1ccc(CCNC(=O)[C@@H]2c3ccccc3C(=O)N(c3ccc(C)cn3)[C@H]2c2ccc(CO)cc2)cc1,-1.02 (inactive),0.843,-0.183,-1.78 (inactive),0.274 (inactive),0.259 (inactive)
N#Cc1ccc(NN2C(C(O)c3cccc4ccccc34)C=CC3C(=O)N(c4ccccc4)C(=O)C32)cc1 (stereo unspecified),0.366 (inactive),0.684,-0.0446,1.05 (inactive),-0.145 (inactive),0.137 (inactive)
COC(=O)[C@@H]1N=C(c2ccc(OCCCO)cc2)O[C@@H]1c1ccccc1N=[N+]=[N-],0.82 (inactive),0.806,-1.43,-3.65 (inactive),-0.292 (inactive),-0.269 (inactive)
C=CCOC(=O)[C@H]1[C@@H]2C(=O)O[C@@H](c3ccccc3)[C@@H](c3ccccc3)N2[C@@H](c2ccc(OCCOC(=O)[C@H]3C[C@H]4C(=O)N5CCC[C@H]5C(=O)N4[C@H]3c3cccc(OCCO)c3)cc2)[C@]12C(=O)Nc1ccc(I)cc12,2.54 (inactive),0.829,-0.139,-1.27 (inactive),-0.576 (inactive),-0.305 (inactive)
O=C1O[C@@H](c2ccccc2)[C@@H](c2ccccc2)N2[C@@H](c3ccccc3OCCO)[C@]3(C(=O)Nc4ccc(C#CCCO)cc43)[C@@H](C(=O)O)[C@H]12,0.106 (inactive),0.842,-1.69,-5.33 (inactive),0.722 (inactive),0.803 (inactive)
CN1C(=O)C2C=CC(C(O)c3ccc(I)cc3)N(NC(=O)OC(C)(C)C)C2C1=O (stereo unspecified),0.0031 (inactive),0.575,-0.711,-2.75 (inactive),0.256 (inactive),0.078 (inactive)
C=C(/C(=C/C[C@H](OC(C)=O)c1ccc(OCCO)cc1)c1cnc2ccccc2c1)C(C)C,-0.18 (inactive),0.605,-2.99,-4.31 (inactive),-0.319 (inactive),-0.38 (inactive)
COc1ccccc1CN1C(=O)c2ccccc2[C@@H](C(=O)NCC(F)(F)F)[C@@H]1c1ccc(CO)cc1,-0.51 (inactive),0.561,-1.19,-2.99 (inactive),-0.188 (inactive),0.158 (inactive)
COC(=O)[C@@]1(Cc2ccccc2)[C@H]2c3cc(C(=O)N4CCCC4)n(Cc4ccccn4)c3C[C@H]2CN1C(=O)c1ccccc1,0.766 (inactive),0.91,-1.5,-6.05 (inactive),-0.161 (inactive),-0.295 (inactive)
CC(C)NC(=O)[C@@]1(c2ccc([N+](=O)[O-])cc2)CC(=O)N(CC23CC4CC(CC(C4)C2)C3)[C@@H]1c1ccc(CO)cc1I,0.805 (inactive),0.704,-0.705,-3.26 (inactive),-0.122 (inactive),1.16 (inactive)
CN1C(=O)[C@@]2(CCC(=O)OC(C)(C)C)N=C(c3ccc(OCCCO)cc3)O[C@H]2c2ccccc21,0.0792 (inactive),0.576,-2.1,-4.88 (inactive),-0.414 (inactive),-0.261 (inactive)
NC(=O)NCC#Cc1ccc2c(c1)[C@]1(C(=O)N2)[C@H](c2ccc(O)cc2)N2[C@H](c3ccccc3)[C@H](c3ccccc3)OC(=O)[C@H]2[C@@H]1C(=O)N1CCCCCCC1,0.145 (inactive),0.469,0.308,1.52 (inactive),-0.374 (inactive),-0.693 (inactive)
CCc1cccc(NC(=O)O[C@H]2[C@H](OC(=O)Nc3ccc4c(c3)OCO4)[C@@H](OC(=O)Nc3ccc4c(c3)OCO4)[C@@H](OC)O[C@@H]2CO)c1,0.0979 (inactive),-0.0177,-2.23,-6.22 (inactive),-0.313 (inactive),0.165 (inactive)
O=C1O[C@@H](c2ccccc2)[C@@H](c2ccccc2)N2[C@@H](c3ccc(OCCO)cc3)[C@]3(C(=O)Nc4ccccc43)[C@@H](C(=O)N3CCN(c4ncccn4)CC3)[C@H]12,0.0629 (inactive),0.812,-2.11,1.84 (inactive),0.189 (inactive),0.644 (inactive)
CCOC(=O)C1=CCC(c2cc3ccccc3[nH]2)NC1 (stereo unspecified),-0.0143 (inactive),-0.753,-0.501,-1.51 (inactive),0.437 (inactive),-0.151 (inactive)
C=CCC(OC(C)=O)[C@@H]1[C@@H](N(Cc2cc3ccccc3o2)C(=O)Cc2ccc(F)cc2)c2cc(OCCCO)ccc2N1C(=O)Cc1ccc(OC)cc1 (stereo partly specified),-0.386 (inactive),-0.0246,0.163,-2.68 (inactive),0.784 (inactive),0.0687 (inactive)
C=C(/C(=C/C[C@H](OC(=O)c1ccncc1)c1ccc(OCCO)cc1)c1cnc2ccccc2c1)C(C)C,0.782 (inactive),0.528,-2.84,-3.29 (inactive),0.118 (inactive),-0.0461 (inactive)
